Reference: the supplement of paper PMC6555819

Columns and labels:
Test in all cases: PBM binding z-score (relative to random genomic background probes); higher = stronger binding; sequences stand for … in GC…GCGATTGACAGCGTAGAATGAAGG
[1] = test system: FXR:RXRa (NR concentration 270 nM, RXRa partner concentration 90 nM)
Summary of the method: (§1)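 For binding z-scores, the reference was random background probes on custom Agilent 4×180K protein-binding microarrays. These arrays were incubated 1 h with ligand-free nuclear receptor dimers in PBS pH 7.4, 2% milk, 0.02% Triton X-100, 1 mM DTT, 0.2 mg/mL BSA and 0.4 mg/ml salmon testes DNA. Fluorescence was scanned after antibody detection of each partner (one per run) and regression-normalized.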

[2] = test system: LXRa:RXRa (NR concentration 270 nM, RXRa partner concentration 90 nM)
Summary of the method: as §1

[3] = test system: LXRa homodimer (NR concentration 270 nM)
Summary of the method: as §1

[4] = test system: LXRb:RXRa (NR concentration 270 nM, RXRa partner concentration 90 nM)
Summary of the method: as §1

[5] = test system: LXRb homodimer (NR concentration 270 nM)
Summary of the method: as §1

[6] = test system: PPARa:RXRa (NR concentration 270 nM, RXRa partner concentration 90 nM)
Summary of the method: as §1

[7] = test system: PPARg:RXRa (NR concentration 180 nM, RXRa partner concentration 90 nM)
Summary of the method: as §1

[8] = test system: PPARg:RXRa 270nM:90nM, anti-RXR (NR concentration 270 nM, RXRa partner concentration 90 nM)
Summary of the method: as §1

[9] = test system: PPARg:RXRa 30nM:10nM, anti-RXR (NR concentration 30 nM, RXRa partner concentration 10 nM)
Summary of the method: as §1

[10] = test system: PPARg:RXRa 90nM:30nM, anti-RXR (NR concentration 90 nM, RXRa partner concentration 30 nM)
Summary of the method: as §1

[11] = test system: PPARg:RXRa DBDmut IVT, anti-RXR (DBD mutation: RXRa K156A/R161A, NR concentration 270 nM, RXRa partner concentration 90 nM)
Summary of the method: as §1

[12] = test system: PPARg:RXRa IVT, anti-PPARg (NR concentration 270 nM, RXRa partner concentration 90 nM)
Summary of the method: as §1

[13] = test system: PPARg DBDmut:RXRa IVT, anti-PPARg (DBD mutation: PPARg1 K132A/R137A, NR concentration 270 nM, RXRa partner concentration 90 nM)
Summary of the method: as §1

[14] = test system: PPARg DBDmut IVT, anti-PPARg (DBD mutation: PPARg1 K132A/R137A, NR concentration 270 nM)
Summary of the method: as §1

[15] = test system: PPARg homodimer (NR concentration 180 nM)
Summary of the method: as §1

[16] = test system: PXR:RXRa (NR concentration 270 nM, RXRa partner concentration 90 nM)
Summary of the method: as §1

[17] = test system: PXR homodimer (NR concentration 270 nM)
Summary of the method: as §1

[18] = test system: RARa:RXR (NR concentration 270 nM, RXRa partner concentration 90 nM)
Summary of the method: as §1

[19] = test system: RARa homodimer (NR concentration 270 nM)
Summary of the method: as §1

[20] = test system: RARb:RXRa (NR concentration 270 nM, RXRa partner concentration 90 nM)
Summary of the method: as §1

Row | Sequence | PBM binding z-score [1] | PBM binding z-score [2] | PBM binding z-score [3] | PBM binding z-score [4] | PBM binding z-score [5] | PBM binding z-score [6] | PBM binding z-score [7] | PBM binding z-score [8] | PBM binding z-score [9] | PBM binding z-score [10] | PBM binding z-score [11] | PBM binding z-score [12] | PBM binding z-score [13] | PBM binding z-score [14] | PBM binding z-score [15] | PBM binding z-score [16] | PBM binding z-score [17] | PBM binding z-score [18] | PBM binding z-score [19] | PBM binding z-score [20]
1 | ATCTCTAGGTAAAAGTTCAGTGCATCCCGAGGAT | 0.914 | 1.67 | 1.72 | 0.979 | 0.86 | 4.39 | 8.17 | 7.48 | 7.56 | 8.52 | 1.88 | 3.85 | 0.957 | 1.05 | 1.6 | 2.28 | 2.08 | 1.69 | 1.4 | 2.36
2 | TAGCCTAGGTCAGATCGGGCCAGTACACGCTATA | 2.56 | 1.36 | -0.186 | 0.718 | -0.385 | 1.82 | 0.74 | 0.997 | -0.169 | -0.0312 | 0.552 | 1.62 | -0.751 | -0.825 | 0.487 | 1.33 | -0.37 | 0.937 | -0.817 | 3.22
3 | ACGAGCAGGCCAAGGGTCACTCAAGATTAGTCCG | 2.54 | 2.98 | 0.215 | 2.7 | -0.627 | 4.15 | 5.95 | 6.33 | 3.74 | 5.66 | 0.294 | 2.7 | -0.273 | -0.61 | 1.76 | 3.15 | -0.226 | 4.01 | 0.319 | 3.69
4 | AGTCAAAGTTCATCTATGTAACGTAAGATATGCT | 6.5 | 5.79 | 5.16 | 3.59 | 1.69 | 4.44 | 6.21 | 5.9 | 3.03 | 5.29 | 0.144 | 2.33 | 0.955 | 1.14 | 3.7 | 5.09 | 5.26 | 3.82 | 1.52 | 4.89
